What all share (assay): NCI-60 one-dose screen, 48 h (100 = growth as untreated, 0 = no growth, -100 = all killed)
What all share (settings): 10 µM unless noted

In test [1] the test system is NCI-H23 lung.
Test [2] concerns NCI-H226 lung.
Test [3] concerns NCI-H322M lung.
The test system of test [4] is HOP-62 NSCLC.
Test [5] relates to NCI-H460 lung.
Test [6] deals with HOP-92 NSCLC.
Test [7] has as its system NCI-H522 lung.
The subject of test [8] is A549/ATCC NSCLC.
The test system of test [9] is 786-0 renal.
Test [10] deals with COLO 205 colon.
The subject of test [11] is DU-145 prostate.
The test system of test [12] is K-562 leukemia.
Test [13] concerns MALME-3M melanoma.
Test [14] concerns MDA-MB-231 breast.
The subject of test [15] is RXF 393 renal.
Test [16] concerns SF-268 CNS.
The test system of test [17] is SF-295 CNS.
The subject of test [18] is SF-539 CNS.
Test [19] concerns UACC-257 melanoma.
The test system of test [20] is M14 melanoma.

Compounds without any hit were thinned out: in the full panel of roughly 83,000, 20% have a hit.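 The test compound was applied at a single concentration to cells in 96-well plates for 48 hours, and percent growth was recorded.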 Values without a mark were called inactive. The source made the active and inactive calls. Rule for the calls: active = growth percent below 10; inactive = the rest.

On to `Cc1ccc(S(=O)(=O)/C(=C\c2ccc(Cl)cc2)C(=O)c2ccccc2)cc1`, for which the growth in [1] was 102%; in test [2], 97.9%; in [3], 101%; in test [4], 104%; in [5], 106%; in test [6] it was 94.6%. Besides, the growth in test [7] is 96.3%; in test [8], 106%; in test [9], 103%; in [10] it was 102%; in test [11] it was 113%; in [12], 96.1%. In addition, the growth is 107% in [13]; 103% in test [14]; 104% in test [15]; 103% in test [16]; 93.1% in test [17]; 122% in test [18]. In addition, the growth in test [19] was 114%; in test [20], 102%.
On to `c1ccc(-c2nnc(-c3ccccn3)s2)nc1`, for which the growth in test [1] is 79.6%; in test [2], 96.8%; in test [3] it was 117%; in test [4], 80.4%; in test [5], 102%; in test [6], 89.7%. In addition, the growth in test [7] is 96.1%; in test [8], 102%; in test [9], 78.9%; in test [10] it was 109%; in test [11], 110%; in [12], 93.9%. Further, the growth in test [13] was 86.3%; in [14] it was 95.1%; in test [15], 109%; in test [16] it was 95.4%; in [17] it was 100%; in [18], 99.8%. Besides, the figures for the growth in test [19] and in [20] were 96% and 82.8%, respectively.
`NC(=S)N/N=C(/CCN1CCCC1)CC(C1=C(O)C2=CCCCC2OC1=O)c1ccccc1` (stereo not given): the growth is 72.8% in test [1]; 85.7% in test [2]; 85.7% in [3]; 79.1% in test [4]; 101% in test [5]; 68.3% in test [6]. For the same compound, the growth in test [7] was 80.1%; in test [8], 99.4%; in test [9] it was 105%; in [10], 102%; in [11], 87.3%; in test [12], 38.8%. Moreover, the growth is 73% in [13]; 70.4% in [14]; 106% in [15]; 89.6% in [16]; 98.5% in [17]; 95.4% in [18]. For the same compound, the growth is 73.1% in test [19] and 79% in [20].
`COc1ccc(Nc2ncccc2C(=O)NCc2cn(Cc3cccc(Oc4ccccc4)c3)nn2)c(OC)c1`: the growth in test [1] is 37.5%; in test [2] it was 73.5%; in test [3] it was 56.1%; in test [4], 41.7%; in [5] it was 7.15% (active); in test [6], 62%. Also, the growth was 11.6% in test [7]; 39% in test [8]; 34% in test [9]; 4.54% (active) in [10]; 4.02% (active) in test [11]; 21.3% in test [12]. Moreover, the growth was 46.4% in [13]; 23.9% in test [14]; 6.03% (active) in [15]; 36.6% in [16]; 7.69% (active) in [17]; 5.94% (active) in test [18]. Besides, the growth in test [19] is 85.5%; in test [20] it was 14.2%.
In the case of `CCN(CC)c1ccc2[nH]c3c(C(N)=O)cc(=O)c(=O)c=3oc2c1`, the growth in test [1] is -28.2% (active); in test [2], 7.46% (active); in test [3], -9.42% (active); in [4], -11.8% (active); in test [5] it was -31.8% (active); in test [6], 26%. The growth in test [7] was -39.7% (active); in [8], -5.31% (active); in test [9], 15%; in test [10] it was 1.25% (active); in test [11], -1.89% (active); in [12], 9.48% (active). In addition, the growth in test [13] is -59.9% (active); in test [14] it was 18%; in test [15] it was -24.5% (active); in [16], 10.5%; in test [17] it was -9.14% (active); in test [18], -28.3% (active). Further, the growth in test [19] is -29.2% (active); in test [20], -7.36% (active).
For the compound `COc1ccc2[nH]c(C(=O)OCc3ccc4c(Cl)cc(Cl)c(O)c4n3)cc2c1`, the growth was -23.9% (active) in [1]; -59% (active) in test [2]; 54.3% in test [3]; 28.2% in [4]; -35.2% (active) in test [5]; -78.6% (active) in [6]. Also, the growth in test [7] was -76.8% (active); in test [8] it was 5.45% (active); in test [9] it was -83.1% (active); in test [10], -75% (active); in test [11] it was -98.2% (active); in test [12], -13.7% (active). Also, the growth in test [13] was -79.9% (active); in [14] it was -75.9% (active); in [15] it was -93% (active); in test [16], -72.9% (active); in [17], 67.8%; in [18] it was -96.4% (active). The growth in test [19] is -77.3% (active); in test [20], -78.2% (active).
Take `NC(=O)CCCN1C/C(=C\c2ccccc2)C(=O)c2ccccc21`: the growth in test [1] is 95.6%; in test [2], 86.4%; in test [3], 88.2%; in test [4], 88.8%; in test [5], 111%; in test [6], 84.4%. The growth in test [7] is 80.4%; in [8], 95.1%; in test [9], 96.6%; in test [10], 105%; in test [11], 102%; in test [12], 97.1%. Besides, the growth in test [13] is 105%; in test [14], 100%; in [15], 81.9%; in test [16], 90.2%; in test [17] it was 94.3%; in test [18] it was 105%. Also, the growth in test [19] is 87.5%; in [20], 103%.
Turning to `COc1cc(C2C3=C(COC3=O)Nc3cc4c(cc32)CCC4)cc2c1OCO2` (stereo not given), the growth was 19.6% in test [1]; 31.9% in test [2]; 50.7% in test [3]; 35.5% in test [4]; 7.05% (active) in test [5]; 41.1% in [6]. Also, the growth in test [7] is -3.96% (active); in test [8] it was 18.7%; in test [9], 18.1%; in [10] it was -63.1% (active); in test [11], -0.3% (active); in test [12], 14.1%. The growth in test [13] is 60%; in test [14], 20.8%; in [15] it was 30.4%; in [16], 27.9%; in test [17], 6.57% (active); in [18] it was 10.2%. The growth in test [19] is 73.1%; in [20], 12%.

Source of the values: PubChem BioAssay (NCI).
